VP16 counter = Gal4-VP16 reporter inhibition counter-screen | Drosophila S2 Gal4-VP16 UAS-luciferase, luminescence, 20 h | Potency, µM (series often up to 53.6 µM), inactives show at the top dose activity, negative = inhibition, most hits filed as inhibitors | 310,000 compounds, 3.5% hits;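 also: Gal4-VP16 expression switched on by copper sulfate through the metallothionein promoter; potency is read from the fitted curve at half-maximal effect; nearly all actives have a fitted effect of over 50% in size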
RORg inh = inhibitors of mouse ROR gamma transcriptional activity | Drosophila S2 Gal4-RORgamma UAS-luciferase reporter, 20 h | Potency, µM (doses to about 53.6 µM), for inactives: at the top dose activity change, negative = inhibition, actives largely listed as inhibitors | 310,000 compounds, 5.4% hits | AID 2551; also: potency is read from the fitted curve at half-maximal effect; nearly all actives have a fitted effect of over 60% in size
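Drosophila Schneider cells stably carrying a metallothionein-driven Gal4 DBD–ROR gamma fusion and a UAS-Photinus luciferase reporter were exposed to compound for 1 hr, then induced with copper sulfate (700 uM final) for 20 hr at ambient temperature before luminescence reading.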
ELG1 DNA repair = ELG1-dependent DNA repair inhibition; AID 504467; 330,000 compounds, 2.3% hits; Potency, µM (doses to about 46.1 µM), inactives show at the top dose activity change, negative = inhibition, most hits filed as inhibitors; HEK293T ELG1-luciferase reporter, luminescence, 16 h; DNA damage induced by 5-fluorouridine; also: potency is read from the fitted curve at half-maximal effect; nearly all actives have a fitted effect of over 55% in size
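Overnight (16 hr) co-exposure of 2,000 cells/well to 5-fluorouridine and compound at 37 °C preceded detection. Luciferase was quantified via ONE-Glo luminescence; loss of signal denotes inhibition.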
Coupling enz = inhibits coupling enzyme system, counter-screen for aldolase hits; 290,000 compounds, 0.67% hits; AID 2472; coupling enzyme system counterscreen, AmpLite Red fluorescence; activity change, negative = inhibition, % at 58.2 µM, hits read low; in the data active = activity change below about -30%
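First, compound is pin-transferred into glyceraldehyde-3-phosphate coupling-enzyme reagent at 57.5 uM final and held 10 min at RT. Next, substrate, coupling system and AmpLite Red are added. After 20 min RT, fluorescence (525/598 nm) is read.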
TSHR antag = blocks TSH signaling through the human TSH receptor. TSHR-expressing cells, TSH-stimulated cAMP HTRF, 2 h; hits give low values. activity change, negative = inhibition, % at 11.5 µM. 330,000 compounds, 0.2% hits. AID 504810;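 active = activity change below a set negative limit, meaning inhibition stronger than a set level, cut at about -70% in these data; inconclusive = activity change between two set negative limits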
Target sequence (P16473 whole entry, looked up): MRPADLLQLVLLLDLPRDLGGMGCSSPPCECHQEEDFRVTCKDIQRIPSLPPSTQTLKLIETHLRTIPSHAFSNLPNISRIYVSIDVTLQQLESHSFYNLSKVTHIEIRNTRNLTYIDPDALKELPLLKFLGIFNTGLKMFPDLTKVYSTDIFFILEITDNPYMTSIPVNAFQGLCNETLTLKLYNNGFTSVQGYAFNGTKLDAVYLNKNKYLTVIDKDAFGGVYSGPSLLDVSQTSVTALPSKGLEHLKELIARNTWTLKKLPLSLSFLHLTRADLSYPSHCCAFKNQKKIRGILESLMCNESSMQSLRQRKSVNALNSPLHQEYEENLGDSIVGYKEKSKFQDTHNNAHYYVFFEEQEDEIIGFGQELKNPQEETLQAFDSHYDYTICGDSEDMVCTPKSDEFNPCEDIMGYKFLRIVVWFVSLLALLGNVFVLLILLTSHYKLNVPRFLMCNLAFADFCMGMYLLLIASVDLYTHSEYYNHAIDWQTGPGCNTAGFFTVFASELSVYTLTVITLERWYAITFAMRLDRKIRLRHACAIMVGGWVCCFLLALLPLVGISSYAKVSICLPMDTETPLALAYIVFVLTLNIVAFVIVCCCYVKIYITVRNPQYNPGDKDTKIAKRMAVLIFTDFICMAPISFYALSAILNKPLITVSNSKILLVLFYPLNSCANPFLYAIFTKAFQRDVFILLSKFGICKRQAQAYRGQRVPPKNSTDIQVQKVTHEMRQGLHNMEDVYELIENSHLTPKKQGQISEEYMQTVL
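Freshly harvested TSHR cells receive pin-tooled compound, then EC80 TSH at 4nM final. After 2 hours at 37 deg C, antibody in lysis buffer and cAMP-d2 are added; 30 minutes at ambient temperature precede the HTRF read.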
* hit, by the source's call; ? = inconclusive; nt = no result shown; ! = not confirmed by another sample; [ ] = remark or other dose. Sampled rows, rich in hits. Any-hit rate of the full collection: about 8%. Unless noted, calls follow the shape of the dose curve; as a rule, active = well fitted curve in the direction sought with a large enough effect; inconclusive = small, poorly fitted or top-dose-only effect, or another doubt; inactive = no such curve, though single readings can be large; an effect the other way counts as inactive or inconclusive. % is scaled to controls: 0 for no effect and ±100 for the full control effect.

SMILES | VP16 counter | RORg inh | ELG1 DNA repair | Coupling enz | TSHR antag
Cc1ccc(F)cc1NC(=O)/C=C/c1ccc(S(=O)(=O)N2CCOCC2)cc1 | nt | nt | 23.1µM* | nt | 1.7
COc1ccc(Cl)cc1C(=O)Nc1nc2ccccc2[nH]1 | 6.31µM* | 2.24µM* | ? | -3.4 | -17.1
Cc1ccccc1CNC(=O)C(=O)NCC1CCCN1S(=O)(=O)c1cccs1 (stereo not given) | nt | nt | -40.1% | nt | 14.8
CCOC(=O)c1c(-c2ccccc2)csc1NC(=O)CSc1nncs1 | ? | 28.5% | ? | 0.2 | -20.7
O=S(Cc1ccc(Br)cc1)Cc1nnc(SCc2ccc(Cl)cc2)n1-c1ccccc1 (stereo not given) | -11.4% | ? | ? | 0.7 | -7.5
Cc1ccn2cc(-c3ccc(O)c(O)c3)nc2c1 | 12.6µM* | -39.4% | ? | -6.3 | -13.3
Cc1ccc(C(=O)NC(=S)NNC(=O)c2ccccc2O)cc1 | -1.0% | 22.1% | 30.8% | 1.6 | -12.8
CC1=CC(=NOC(=O)/C=C/c2ccccc2)C=C(C)C1=O | ? | ? | 4.4% | -45.4* | -15.4
Cc1noc(/C=C/c2ccco2)c1S(=O)(=O)N1CCC(C(=O)NC(C)c2ccccc2)CC1 (stereo not given) | 3.0% | -20.7% | ? | 0.2 | -15.5
COC(=O)CCC(=O)OC1(C)C(=O)C=C2C=C(C3CC3)N(CCc3c[nH]c4ccccc34)C=C2C1=O (stereo not given) | -4.6% | 14.5% | -0.2% | -40.4*! | -0.7
CC1CN(CCCCN2C(=O)c3ccccc3C2=O)CC(C)O1 (stereo not given) | -12.8% | -4.9% | 16.0% | 4.5 | 9.3
COC(=O)Cc1ccc(NC(=S)Nc2cccc(C)n2)cc1 | ? | 4.47µM* | ? | -0.2 | -0.2
O=C1C2C3C=CC(CC3)C2C(=O)N1c1ccccc1F (stereo not given) | -14.6% | 8.1% | 1.1% | 3.1 | 5.5
CCCn1c(-c2ccc(F)cc2)nc2c(NCCN3CCCCC3)nc(C)nc21 | 0.9% | 3.9% | nt | 0.5 | nt
O=C(N[C@H](C(=O)O)c1ccccc1)C1CCC(Cn2cnc3ccccc3c2=O)CC1 (stereo not given in full) | -7.7% | 3.0% | 11.3% | 2.1 | -4.0
O=C(NNC(=S)Nc1ccccc1)c1cccnc1 | nt | nt | ? | 2.5 | -9.6
C=CCOc1c(Cl)cc(C(=S)N2CCCC2)cc1OCC | ? | 12.6µM* | 11.0% | 0.7 | 5.0
CCCCCC(=O)NC(=S)Nc1ccc2oc(=O)ccc2c1 | ? | 11.2µM* | 4.8% | 0.8 | 5.9
Cc1ccccc1NC(=O)NNC(=O)COc1ccc2ccccc2c1 | -5.2% | 0.4% | 2.5% | -5.3 | 9.2
O=C(CCCN1C(=O)/C(=C/c2cccc(Br)c2)SC1=S)Nc1ccccn1 | -2.2%[0.365 µM] | ? | ? | 0.3 | -6.5
O=C1NC2=C(CCc3ccccc32)C(c2ccccc2)N1 (stereo not given) | 2.1% | -32.9% | 11.1% | -12.0 | -14.2
Cc1nn(-c2ccccn2)c2c1C(c1ccsc1)C1=C(CCCC1=O)N2 (stereo not given) | ? | ? | ? | -2.8 | -15.7
COc1ccc(NC(=O)CSc2nnc3ccc(-c4ccccn4)nn23)cc1OC | nt | nt | -11.6% | nt | 0.8
CN(C)CCCN(C(=O)c1ccc([N+](=O)[O-])s1)c1nc2cc3c(cc2s1)OCCO3 | ? | 12.6µM* | ? | -6.2 | -3.9
CN(C)C(=O)CCc1ccc2c3c([nH]c2c1)[C@]1(C)[C@@H](C(=O)N2CCOCC2)C[C@H](CC(=O)NCCN2CCOCC2)C(=O)N1CC3 | nt | nt | 11.5% | nt | 13.1
SMILES | VP16 counter | RORg inh | ELG1 DNA repair | Coupling enz | TSHR antag
Cc1ccc(N(CC(=O)Nc2ccc3c(c2)OCCO3)S(=O)(=O)c2c(C)noc2C)cc1 | -12.5% | 18.7% | 16.4µM* | -1.5 | -7.6
S=C(NCc1cccnc1)Nc1ccc(Oc2ccccc2)cc1 | ? | ? | ? | 3.8 | -5.9
Fc1ccc(-c2n[nH]c(=S)n2/N=C/c2c[nH]c3ccccc23)cc1 | -0.3% | ? | ? | -0.9 | -9.2
COc1ccc(Cl)cc1C(=O)Nn1c(C)nc2ccccc2c1=O | -7.0% | 4.6% | -3.7% | -0.2 | 1.3
COc1ccc2[nH]c3c(N4CCN(Cc5ccc6c(c5)OCO6)CC4)ncnc3c2c1 | ? | 38.5% | 25.9µM* | -0.1 | -10.2
COc1cc(/C=C/C(=O)N2CCN(C(=O)/C=C/c3cc(OC)c(OC)c(OC)c3)CC2)cc(OC)c1OC | 3.6% | -11.2% | 2.0% | -0.7 | 5.2
CN(Cc1cccc2cnccc12)C(=O)c1cc(COc2ccc(F)cc2Cl)on1 | ? | ? | 20.6µM* | 0.4 | 3.8
Nc1nn(S(=O)(=O)c2ccccc2)cc1-c1ccc([N+](=O)[O-])cc1 | 35.5µM* | ? | 4.9% | -15.2 | 26.9
CSc1cc(-c2ccc(Cl)cc2)c(C(=O)NC(C)C)s1 | -5.6% | 11.8% | ? | -1.1 | 8.9
Cc1ccc(S(=O)(=O)NCC(=O)OCC(=O)N(C)C2CCCCC2)cc1 | nt | nt | ? | nt | -4.7
